For 40 compounds, activity change, negative = inhibition results are on record in PubChem BioAssay (NCATS).

Inconclusive results are not listed. Values without a mark were called inactive. The call rests on the fitted dose curve; in most records, active means well fitted curve in either direction with a large enough effect (not every such curve was filed as active); inconclusive means small, poorly fitted or top-dose-only effect, or another doubt; inactive means flat fitted curve, though single readings scatter.
On the % scale 0 is the no-effect control and ±100 the full control effect.

The assay in a line: NFAT Signaling Pathway (AID 444).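 Further: carbachol stimulus at about its EC50 of 1 µM final.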 As to conditions: Jurkat NFAT-bla M1, carbachol, beta-lactamase ratio, 5 h; at 17.2 µM (top of the series) unless noted. An outline of the steps:
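Jurkat cells carrying an NFAT-driven β-lactamase reporter and co-transfected muscarinic M1 receptor were treated with compound plus carbachol (1 uM final, an EC50 level) for 5 h at 37 °C. CCF4 loading followed for 1 h at RT; 460/530 nm ratio gave %activity.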
In the case of `CC(=O)N1CCC2(CC1)C(C#N)=C(N)Oc1n[nH]c(C(F)(F)F)c12`, the activity change, negative = inhibition was -24.1%. Under `COC(=O)C(NC(=O)c1ccco1)(Nc1ccc(Br)cn1)C(F)(F)F` (stereo not given) stands -10.8%; under `C=CCOc1ccc(/C(O)=C2/C(=O)C(=O)N(CCCN3CCOCC3)C2c2ccccc2)cc1` (stereo not given), 12.9%; under `C=C(Br)Cn1c(CCCC)nc2ccccc21`, 1.5%. In the case of `CC(C)(C)c1ccc(C(=O)C=[N+]=[N-])cc1`, the activity change, negative = inhibition is 1.56%. `CSc1nc(N)nc(SCC(=O)OC(C)C)c1C#N`: the activity change, negative = inhibition was 6.28%.

For the compound `CCCOc1ccc(N2C(=O)CC(N(CCC)C(=O)CCC(=O)O)C2=O)cc1` (stereo not given), the activity change, negative = inhibition was 18.7%. The same measure for `COc1ccc(Oc2nc3c(c(=O)n(C)c(=O)n3C)n2Cc2cccc(OC)c2)cc1`: -3.53%; for `CCOC(=O)CCNc1n[nH]c(=O)[nH]c1=O`: 7.29%; for `Nc1nc2n(n1)C(c1ccc(F)cc1)CC(c1ccc(F)cc1)N2` (stereo not given): 10.7%. Under `COc1ccccc1N1CCN(CCOc2c(OC)cccc2OC)CC1` stands 12.8%. Under `CC1(C)CC(=O)C2=C(C1)OC(N)=C(C#N)[C@@]21C(=O)N(CC(N)=O)c2ccccc21` stands 4.51%; under `CC1(c2ccco2)NC(=O)NC1=O` (stereo not given), 1.83%.

In the case of `COC(=O)c1cc(Br)c(=O)n(Cc2ccco2)c1`, the activity change, negative = inhibition is -14.5%.

Regarding `CCc1cc2c(=O)c(-c3cscn3)coc2c(CN(C)C)c1O`, the activity change, negative = inhibition was -7.56%. On to `COc1cc(C)nc(Oc2ccc(OCCOc3ccc(C)cc3)nn2)n1`, for which the activity change, negative = inhibition is 5.08%. The same measure for `Cc1cc(=O)oc(C)c1C(=O)NCCC1=CCCCC1`: -27.5%. The same measure for `O=C(CC(c1ccco1)S(=O)(=O)c1ccccc1)c1ccc(F)cc1` (stereo not given): -1.61%; for `COc1ccc(-c2nn3c(-c4ccccn4)nnc3s2)cc1OC`: -21.8%; for `Nc1nc(NC(=O)Cc2ccccc2)nn1-c1ccccc1`: 9.17%. The same measure for `CSc1nc2[nH]c3c(c2c2nncn12)CC(C)(C)OC3`: -1.24%; for `Cn1c(=O)[nH]c2cc(Cl)cnc21`: 3.47%; for `CCCOc1ccc(C2/C(=C(/O)c3ccccc3)C(=O)C(=O)N2CCCN(C)C)cc1OC` (stereo not given): 3.58%. As for `CCCc1cc(NCCN2CCOCC2)n2c(nc3ccccc32)c1C#N`, the activity change, negative = inhibition is 9.42%. Under `CCNc1sc(C(=O)c2cccs2)c(N)c1C#N` stands 20.9%. Under `O=C1C2ON(c3ccccc3)C(c3ccncc3)C2C(=O)N1c1ccc(Br)cc1` (stereo not given) stands 10.7%. Consider `CC1=CC=CN2CC(O)CN=C12` (stereo not given), for which the activity change, negative = inhibition is -0.121%. The same measure for `CCOC(=O)CNC(=O)CNC(=O)c1ccc(OCC(C)C)cc1`: 8.09%; for `Cc1cc(=O)oc(C)c1C(=O)NCCc1ccccc1`: -8.25%; for `Cc1ccc(N2CN=c3s/c(=C\c4cccnc4)c(=O)n3C2)cc1`: -22.3%.

`Cn1c(=O)c2c(nc(OCc3cccnc3)n2Cc2ccccc2)n(C)c1=O`: the activity change, negative = inhibition is -6.31%. On to `CCNC(=O)COn1c(SCC(=O)NCC)nc2ccccc2c1=O`, for which the activity change, negative = inhibition is 9.09%. Under `COc1ccc(C2=CC(c3cccc(OC)c3)n3nnnc3N2)cc1` (stereo not given) stands 1.4%; under `CN1C(=S)SC(N(O)C(=O)Nc2ccccc2)C1(C)C` (stereo not given), -13.4%; under `COc1cc(C(=O)Nc2nccs2)cc(OC)c1OC`, -2.54%. The same measure for `COc1ccc(OC)c(C2=Nn3c(nnc3-c3ccco3)SC2)c1`: 24.6%. The same measure for `COc1ccccc1-n1c(N)c(C(=O)NCC2CCCO2)c2nc3ccccc3nc21` (stereo not given): 21.4%; for `C=CCNc1nc(-c2cccc(OC)c2O)nc2ccccc12`: 4.81%; for `Cc1nc(NCc2ccccc2)c(C(N)=O)c2c1COC(C)(C)C2`: 9.09%. `CCCOc1cccc(C2/C(=C(/O)c3ccc(F)cc3)C(=O)C(=O)N2CCN(C)C)c1` (stereo not given): the activity change, negative = inhibition was 2.49%.
